Screening data (PubChem BioAssay)
A selection: hits, their analogues and other compounds. The true share with any hit is near 2.4%.
D2 ag-1: activates the human D2 dopamine receptor | DiscoveRx PathHunter D2 beta-arrestin, luminescence, 90 min; 100% = 57 uM dopamine signal | activation, % (no concentration beside the values) | 0.084% of 360,000 active; in the data active means activation above about 40%; inconclusive means between about 15% and that limit
Target sequence (P14416 whole entry, looked up): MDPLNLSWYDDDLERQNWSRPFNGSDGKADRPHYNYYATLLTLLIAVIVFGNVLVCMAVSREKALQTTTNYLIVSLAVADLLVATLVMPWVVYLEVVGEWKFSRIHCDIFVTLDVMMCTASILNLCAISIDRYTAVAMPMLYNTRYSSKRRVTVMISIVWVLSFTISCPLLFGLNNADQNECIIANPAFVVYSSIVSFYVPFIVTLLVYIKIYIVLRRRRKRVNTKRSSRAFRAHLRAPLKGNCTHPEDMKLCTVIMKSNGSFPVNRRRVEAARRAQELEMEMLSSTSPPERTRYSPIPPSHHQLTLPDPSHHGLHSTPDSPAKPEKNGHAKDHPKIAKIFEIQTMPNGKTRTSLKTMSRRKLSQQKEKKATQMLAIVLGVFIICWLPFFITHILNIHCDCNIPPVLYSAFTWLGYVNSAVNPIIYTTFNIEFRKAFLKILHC
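Agonist mode: compounds alone added to overnight-plated D2 PathHunter cells for 90 min at 37 C, with 57 uM final dopamine (EC100) defining full response. Beta-arrestin recruitment detected by chemiluminescent reagent, read after 1 h at ambient temperature.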
D2 PAM-1: potentiates the human D2 dopamine receptor allosterically | DiscoveRx D2 beta-arrestin cells, luminescence, 90 min; 100% = 57 uM dopamine signal | P14416 | potentiation, % (test concentration not listed) | AID 624464 | 0.23% of 360,000 active; in the data active means potentiation above about 50%; inconclusive means mostly about 30% to 49%
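D2 cells co-treated with compound plus 50 nM dopamine (EC20) for 90 min at 37 deg C to detect potentiation. Beta-arrestin recruitment was read as enzyme-fragment luminescence after 1 h at ambient temperature. Full response was set by 57 uM dopamine.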
D2 ag-2: agonists of human D2 dopamine receptor. HEK293 T-REx D2 cells, calcium flux agonist mode. 0.53% of 340,000 active. P14416. activation, % at 2 µM;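 active means activation over 3 SD above normal in the single-dose calcium agonist read, cut at about 30% in these data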
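Calcium-flux readout, 1 cycle/sec over 180 s following compound pin transfer, in inducible HEK293 Trex D2 cells (force-coupled); dopamine controls included. Positive calcium responses during this window marked compounds as potential agonists.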
D2 PAM-2: D2 dopamine receptor (human) potentiation; AID 485347; P14416; potentiation, % at 10 µM; HEK293 T-REx D2, calcium flux, EC20 dopamine potentiation; 0.34% of 340,000 active;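 active means potentiation over 3 SD above the plate norm, cut at about 30% in these data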
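Potentiation of an EC20 dopamine calcium response measured kinetically over 180 s, after a preceding 180 s compound-only read flagging agonists. Cells: inducible Hek293 Trex D2 line, 4000/well, cultured overnight at 30 C before dye loading.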
D2 antag: antagonists of human D2 dopamine receptor | P14416 | HEK293 TREx D2 cells, calcium flux, dopamine EC80 | inhibition, % at 10 µM | 2% of 340,000 active | AID 485344; in the data active means inhibition above about 30%; inactive means below that, where a call was filed
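Overnight-induced (tetracycline, 30 C) HEK293 T-REx cells carrying force-coupled D2 receive a no-wash calcium dye, then compound, then EC80 dopamine at 180 s; signals are read kinetically throughout.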
A number is an active result; - = inactive; ? = inconclusive; . = no result shown.

SMILES	D2 ag-1	D2 PAM-1	D2 ag-2	D2 PAM-2	D2 antag
C=CCn1c(O)c(N=NC(=S)Nc2ccccc2F)c2ccccc21	-	-	-	-	68
CCOc1cc2[nH]c(=O)n(CCC(=O)NCCc3ccc(OC)c(OC)c3)c(=O)c2cc1OCC	-	-	-	35	-
Cc1cccc(CCN=c2c([N+](=O)[O-])nn(-c3ccccc3)n2O)c1	-	-	-	-	-
CSc1ccc(S(=O)(=O)N2CCC(C(=O)NCC3CCCO3)CC2)cc1 (stereo unspecified)	-	-	-	32.6	-
Cc1ccc(CNC(=O)c2oc3ccc(S(=O)(=O)N4CCC5(CC4)OCCO5)cc3c2C)cc1	-	-	.	-	.
Cc1cc(NC(=O)C2CCN(S(=O)(=O)c3cccc4nsnc34)CC2)ccc1Br	.	.	-	-	.
C/C(=N\NC(=O)c1ccc(C)cc1C)c1ccc2c(c1)Nc1ccccc1S2	?	78	-	-	-
COc1cccc(CN2C(=O)c3ccccc3Sc3ccc(C(=O)NCCc4ccc(Cl)cc4)cc32)c1	.	.	-	-	.
COc1ccc(CCNC(=O)CSC2=NS(=O)(=O)c3cc(Cl)ccc3N2)cc1OC	-	-	-	-	-
O=C(O)c1ccc(/C=N/n2cc(-c3ccccc3)[nH]c2=S)cc1	-	-	-	-	-
CCOC(=O)c1cc2occc2n1Cc1ccc(F)cc1	-	-	-	-	34
CCCC(=O)N(CCN(C(=O)CCC)c1ccccc1)c1ccccc1	-	-	-	31	-
CN1CCN(C(c2ccccc2)c2ccc(Cl)cc2)CC1 (stereo unspecified)	-	-	.	.	.
Cc1cccc(OC(=O)c2snnc2C)c1	.	.	-	-	.
Cc1ccc(C(C)C)c(OCCN2CCc3ccccc3C2)c1	-	-	-	-	-
Cc1ccccc1OCc1nc2ccc(S(=O)(=O)N3CCOCC3)cc2[nH]1	-	-	-	-	-
COc1ccc(OCc2cc(C(=O)NC(C)Cc3ccccn3)no2)c(Cl)c1 (stereo unspecified)	-	-	-	-	33
COc1ccccc1C1CCN(Cc2ccc(C)cc2)CC1	-	-	-	-	95.1
Cc1ccc(C(=O)O/N=C/c2c(Cl)n(C)c3ccccc23)cc1	-	-	-	-	-
N#Cc1ccccc1S(=O)(=O)N1CCC(C(=O)Nc2cccc(C(=O)NC3CC3)c2)CC1	-	-	-	-	-
O=C(Cc1ccccc1)NC1CCN(Cc2ccccc2)CC1	-	-	-	-	36.4
CC(C)Nc1nc(Cl)nc(NN(C)c2nc(N(C)C)nc(N(C)C)n2)n1	-	-	-	-	34
Cc1ccc(CNc2ccc(-c3nc(-c4ccco4)no3)cc2[N+](=O)[O-])cc1	.	.	-	.	.
CCN=c1scc(C)n1/N=C/c1ccc(O)c(O)c1O	48.7	116.9	32.1	-	-
COCCCNC(=O)c1ccc(CS(=O)(=O)c2ccccc2OC)o1	-	-	-	-	33
SMILES	D2 ag-1	D2 PAM-1	D2 ag-2	D2 PAM-2	D2 antag
C/C(Cn1nnc([N+](=O)[O-])n1)=N\NC(=O)c1ccc(O)cc1O	?	59	-	-	-
COc1ccc(CCNC(=S)NC2CCN(Cc3ccccc3)CC2)cc1	-	-	-	-	71
C#Cc1ccc(NC(=O)C2(C)CCN2C(=O)C2(c3ccccc3)CCCC2)cc1 (stereo unspecified)	-	-	.	.	.
CCN1CCN(CCC(=O)Nc2ccccc2OC)CC1	-	-	-	-	-
CCc1ccccc1NC(=O)/C(C#N)=C\c1ccc(Sc2ccccc2)o1	-	-	-	40	-
CC1CCCC(NC(=O)c2ccc3c(c2)NC(=O)CS3)C1C (stereo unspecified)	-	-	.	.	.
COc1ccc(-c2onc3ccc(Cl)cc23)cc1	-	103.7	-	-	-
COc1ccccc1C1SCCN1S(=O)(=O)c1cccc(C(F)(F)F)c1 (stereo unspecified)	-	-	-	-	47
O=[N+]([O-])c1nn(-c2ccc3c(c2)OCCO3)n(O)c1=NCCCO	?	72.8	-	-	-
Cn1cccc1-c1cc(C(=O)N/N=C/c2cc(Br)ccc2O)[nH]n1	-	-	.	.	.
CCCS(=O)(=O)NC(=O)C1(C)CCCN(C(=O)c2ccccc2)C1 (stereo unspecified)	-	-	.	.	.
COc1ccccc1CNCC(=O)Nc1ccc(N2CCOCC2)cc1	-	-	33	-	-
